KDM5B inhibitor = Primary screen for KDM5B Histone Demethylases FDH-coupled qHTS; KDM5B demethylase, FDH-coupled NADH fluorescence (FDH is formaldehyde dehydrogenase); Potency, µM (series often up to 57.7 µM), hits mostly inhibitors; 2.6% of 220,000 active; active means well fitted inhibition curve with a large enough effect; further: nearly all actives have a fitted effect of over 70% in size
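Inhibition is measured as reduced NADH fluorescence generation from FDH coupling to formaldehyde release. Truncated KDM5BΔAP at 200 nM final acts on H3K4me3 peptide (12.5 µM in substrate mix) in pH 7.5 HEPES buffer with Tween-20, 30 min, room temperature.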
Large screens that a line does not name were inactive. Shown is part of a subset that was picked to be rich in hits.

COc1ccc(CN2C(=O)CO[C@H]3CN(c4nccc(C)n4)C[C@H]32)cc1	KDM5B inhibitor 35µM
Cc1nc2c(s1)C[C@@H]1[C@](C)(CO)[C@H](O)CC[C@@]1(C)[C@@H]2CC(=O)NCc1cccnc1	none
O=C(CSCC(O)c1ccccc1)c1c[nH]c2ccccc12 (stereo not given)	none
Cc1cnc(-c2ccccc2)n1C1CCNCC1	none
CN(Cc1ccc(Br)cc1)S(=O)(=O)c1ccc2c(c1)CCC2	none
O=C(NC1CC1)c1ccn2nccc2c1	none
Cc1csc(NC(=O)CSc2ccccc2)n1	none
CC(=O)N1CCCN(Cc2nc3c(n2Cc2ccccc2)C(=O)N(Cc2cccc(Cl)c2)CCN3)CC1	none
CCN(Cc1ccc2c(c1)OCO2)C(=O)c1nn(-c2ccccc2)c(=O)c2ccccc12	none
CN1CCCC2(C1)CN(Cc1cccnc1)c1ccc(C(=O)NCC3CCCCC3)cc12 (stereo not given)	none
CC(C)(C)C(=O)NC1CCN(c2nc3ncccc3o2)CC1	KDM5B inhibitor 25µM
Cc1noc2c(NCCc3ccccn3)cc(-c3ccccc3)nc12	none
COc1cc(OC)c(NC(=O)CSc2nncn3c2cc2oc(C)cc23)cc1Cl	none
CCNC(=O)N[C@H]1CO[C@H]2[C@@H]1OC[C@@H]2Nc1nccc(-c2ccc(OC)cc2)n1	KDM5B inhibitor 28µM
O=C(COC(=O)c1ccccc1Sc1ccc(C(F)(F)F)cc1[N+](=O)[O-])NC1CCCc2ccccc21 (stereo not given)	none
Cn1nc(C(=O)N2CCCCCCNC(=O)CC2)c2ccccc21	none
CCOC(=O)c1cnc(SCc2nc(-c3ccc(OC)cc3)oc2C)nc1N	none
COc1ccc(NC(=O)N2CCCC(Cn3cnc4cccnc43)C2)c(OC)c1 (stereo not given)	none
Cc1nc(-c2ccncc2)sc1C(=O)O	none
C=CCOC(=O)C1=C(C)N=C2SC=C(CC(=O)N3CCCC3)N2C1c1cccc(OC)c1OC (stereo not given)	KDM5B inhibitor 28µM
CSc1ccccc1NC(=O)/C(=C/c1ccco1)c1ccccc1	none
O=C(Cn1ccn2nc(-c3ccc(F)cc3)c(CO)c2c1=O)NCc1ccccc1Cl	KDM5B inhibitor 28µM
COc1ccc(C(=O)c2sc(Nc3ccc(F)cc3)nc2N)cc1	none
Cc1cc(F)ccc1S(=O)(=O)NCCc1csc2nc(-c3ccc(Cl)cc3)nn12	none
CC1=C(C(=O)OC(C)(C)C)C(c2ccccc2)N2C(CC(=O)N3CCCC3)=CSC2=N1 (stereo not given)	none
COC(=O)[C@@H]1Cc2ncn(Cc3ccc(Cl)cc3)c2CN1S(=O)(=O)c1ccc(OC)cc1	none
Cc1cc(NS(=O)(=O)c2cc(-c3ccc4nnc(C)n4n3)ccc2C)c(C)cc1Br	none
COc1ccc(C(=O)N2C[C@@H](CO)[C@H](c3ccncc3)C2)cc1	none
Cc1ccc2c(C(=O)N(C)C)cnn2c1	KDM5B inhibitor 32µM
CC1CCn2c(nc3cc(C(=O)NCCc4ccccc4)ccc32)C1 (stereo not given)	none
Cc1ccc(-c2cc3c(=O)n(CCNC(=O)c4ccc5cc[nH]c5c4)ccn3n2)cc1C	KDM5B inhibitor 35.5µM
Brc1cccc(CNCc2ccco2)c1	none
COCCNC(=O)c1c(C)noc1-c1cc(OC)c(OC)c(OC)c1	KDM5B inhibitor 28.2µM
O=C(c1ccccc1OCc1ccccc1)N1CCNCC(O)C1 (stereo not given)	none
CC(C)n1nc(OC(C)(C)C(=O)NCCc2ccccn2)c2cc(CN3CCOCC3)ccc21	KDM5B inhibitor 28.2µM
Cc1cccc2c(C(=O)O)cc(-c3cccnc3)nc12	none
Cc1cc(C(=O)O)c2c(C(C)C)nn(-c3ccc(F)cc3)c2n1	none
Cn1nccc1CN1CCC2(CC1)NC(=O)c1ccccc1O2	none
Cc1cccc(C(=O)N2CCOC(CCCc3ccccc3)C2)n1 (stereo not given)	none
Cc1ccc(C(=O)N2CCC(Oc3ncccc3C(=O)N3CCCCC3)C2)cc1C (stereo not given)	KDM5B inhibitor 28µM
CC(NC(=O)Cn1nc(-c2ccc(F)cc2)oc1=O)c1ccc2c(c1)CCCC2 (stereo not given)	none
O=C1COCC2(CN(Cc3ccc4c(c3)CCO4)C2)CN1Cc1ccccc1	none
COc1cc(F)ccc1C1=NN(C(C)=O)C(c2ccc3nccnc3c2)C1 (stereo not given)	none
COc1ccc(-c2c(C)oc3cc(OCC(=O)O)ccc3c2=O)cc1OC	none
COCCCn1c(C)cc(C(=O)Cn2nc(C(=O)O)c3ccccc3c2=O)c1C	none
COc1ccc(NC(=O)N[C@H]2CO[C@H]3[C@@H]2OC[C@@H]3n2nnnc2Oc2ccccc2)cc1	none
COc1ccccc1-c1nnc(SCC(=O)NC(C)c2ccc3c(c2)CCCC3)o1 (stereo not given)	none
COc1ccc2nc(/C(C#N)=C\c3ccc(C)o3)[nH]c2c1	none
CC(=O)N1CC[C@H](c2nc3cc(C)ccc3o2)C1	none
CC(=O)Nc1ccc(CN2CCC(c3nc4ccc(C)cc4c(=O)[nH]3)CC2)cc1	none
CN1CCCC2(C1)CN(C)c1ccc(C(=O)NCCc3ccccc3)cc12 (stereo not given)	KDM5B inhibitor 31.6µM
O=C1NCc2ccccc2CC12CCN(Cc1ccnc3ccccc13)C2 (stereo not given)	none
CCc1ccc(C(=O)Nc2cccc(Cl)c2)cc1S(=O)(=O)N1CCOCC1	none
C=CCNC(=O)NC(=O)CNc1cc(C(F)(F)F)cc(C(F)(F)F)c1	none
O=C(O)Cc1ccc(N2C(=O)C(=O)/C(=C(/O)c3ccccc3Cl)C2c2ccccc2F)cc1 (stereo not given)	none
COc1cccc(-c2[nH]ncc2CN)c1	none
CC1(C(=O)NC2CCOCC2)CCCc2cnc(Nc3ccccc3)nc21 (stereo not given)	none
CC1CCCN(C(=O)c2cc3c(s2)CCN(C(=O)c2ccc(Cl)cc2)C3)C1 (stereo not given)	none
CC(C)(CC(=O)O)CC(=O)N1CCN2C(=O)c3cc(-c4ccc(Cl)cc4)ccc3NC(=O)[C@@H]2C1	none
COc1cccc(-c2c(NC(=O)c3cccs3)oc3ccccc3c2=O)c1	none
COc1cc(F)ccc1-c1nc(N2CCOCC2)cc2c1CN(c1ccccc1)C2=O	KDM5B inhibitor 10µM
CCN1CCCC1CNC(=O)c1cc(=O)[nH]c2ccccc12 (stereo not given)	none
Cc1noc(C)c1-c1cc(-c2cccc(N3CCOCC3)c2)cn2cncc12	KDM5B inhibitor 35.5µM
Cn1nccc1C(=O)NCc1ccc2c(c1)CCN2C(=O)c1ccccc1	none
CC(C)c1nc2n(n1)CCN(C(=O)c1ccc(Cl)cc1)C2	none
O=C(c1ccc(Cl)cc1)N1CCC(N2CCCNC2=O)CC1	none
CCCNC(=O)Cc1csc2nc(C)c(-c3cc(C)n(-c4ccc(Cl)c(Cl)c4)n3)c(=O)n12	KDM5B inhibitor 28µM
CC(C)(C)NC(=O)NC(=O)CSc1nc(C2CC2)nc2ccccc12	none
CCC(=O)N(C1CCOCC1)C1CCN(S(=O)(=O)c2ccccc2Cl)CC1	none
COc1cccc(C(=O)N2CCCC3(C2)NC(=O)N(Cc2ccc(C)cc2)C3=O)c1 (stereo not given)	none
CC1CCCC(NC(=S)NC2CC2)C1C (stereo not given)	none
CCNC(=S)Nc1ccc(C)cc1Cl	none
CC(NC(=O)C1CCOCC1)C(=O)O (stereo not given)	none
CCOC(=O)N1CCN(C(=O)c2cc3occc3n2Cc2ccccc2F)CC1	none
O=C(c1cc(F)cc(F)c1)N1CCC(Oc2ncccc2C(=O)N2CCCCC2)C1 (stereo not given)	none
O=C(CSc1nnnn1-c1ccccc1)N1CCN(CC(=O)N2CCCC2)CC1	none
O=C(Nc1ccc(Cl)cc1F)N1CCc2nc3cc[nH]n3c(=O)c2C1	KDM5B inhibitor 31.6µM
Cc1ccc(NC(=O)C2Cc3ccc(C)cc3S2)cc1 (stereo not given)	none
O=C(c1coc(COc2cccc(C(F)(F)F)c2)n1)N1CCCCCCC1	none
COC(=O)CNC(=O)C1(c2ccccc2)CCC1	none
Cc1cc(C)cc(NC(=O)CSCc2cc(=O)n3oc(C)cc3n2)c1	none
COc1ccc2oc(=O)c(C(=O)NCc3ccc(C)cc3)cc2c1	none
COc1ccc(C(=O)C(C)OC(=O)C23CC4CC(CC(Cl)(C4)C2)C3)c(OC)c1 (stereo not given)	none
Cc1cccc(C)c1NC(=O)Cn1ccn2nc3c(c2c1=O)CCCCC3	none
COc1ccc(S(=O)(=O)N2CCSC2c2cc(OC)c(OC)cc2OC)cc1 (stereo not given)	none

High-throughput results deposited in PubChem by National Center for Advancing Translational Sciences (NCATS).
